Source: publication PMC4336329 (PLoS ONE, 2015)
Hit rate of the full screen: of about 310,000 compounds, about 2,200 (0.71%) showed an effect of 50% or more. Effects have a minus sign here. Many of the other results were omitted from the sample, so strong results are more common in it than they were.

molecular target: human ether-à-go-go-related gene (hERG) potassium channel (human, UniProt Q12809); assay: primary screen, population patch clamp on CHO cells stably expressing hERG; higher = less effect of the substance
Sequence (Q12809 whole entry, looked up): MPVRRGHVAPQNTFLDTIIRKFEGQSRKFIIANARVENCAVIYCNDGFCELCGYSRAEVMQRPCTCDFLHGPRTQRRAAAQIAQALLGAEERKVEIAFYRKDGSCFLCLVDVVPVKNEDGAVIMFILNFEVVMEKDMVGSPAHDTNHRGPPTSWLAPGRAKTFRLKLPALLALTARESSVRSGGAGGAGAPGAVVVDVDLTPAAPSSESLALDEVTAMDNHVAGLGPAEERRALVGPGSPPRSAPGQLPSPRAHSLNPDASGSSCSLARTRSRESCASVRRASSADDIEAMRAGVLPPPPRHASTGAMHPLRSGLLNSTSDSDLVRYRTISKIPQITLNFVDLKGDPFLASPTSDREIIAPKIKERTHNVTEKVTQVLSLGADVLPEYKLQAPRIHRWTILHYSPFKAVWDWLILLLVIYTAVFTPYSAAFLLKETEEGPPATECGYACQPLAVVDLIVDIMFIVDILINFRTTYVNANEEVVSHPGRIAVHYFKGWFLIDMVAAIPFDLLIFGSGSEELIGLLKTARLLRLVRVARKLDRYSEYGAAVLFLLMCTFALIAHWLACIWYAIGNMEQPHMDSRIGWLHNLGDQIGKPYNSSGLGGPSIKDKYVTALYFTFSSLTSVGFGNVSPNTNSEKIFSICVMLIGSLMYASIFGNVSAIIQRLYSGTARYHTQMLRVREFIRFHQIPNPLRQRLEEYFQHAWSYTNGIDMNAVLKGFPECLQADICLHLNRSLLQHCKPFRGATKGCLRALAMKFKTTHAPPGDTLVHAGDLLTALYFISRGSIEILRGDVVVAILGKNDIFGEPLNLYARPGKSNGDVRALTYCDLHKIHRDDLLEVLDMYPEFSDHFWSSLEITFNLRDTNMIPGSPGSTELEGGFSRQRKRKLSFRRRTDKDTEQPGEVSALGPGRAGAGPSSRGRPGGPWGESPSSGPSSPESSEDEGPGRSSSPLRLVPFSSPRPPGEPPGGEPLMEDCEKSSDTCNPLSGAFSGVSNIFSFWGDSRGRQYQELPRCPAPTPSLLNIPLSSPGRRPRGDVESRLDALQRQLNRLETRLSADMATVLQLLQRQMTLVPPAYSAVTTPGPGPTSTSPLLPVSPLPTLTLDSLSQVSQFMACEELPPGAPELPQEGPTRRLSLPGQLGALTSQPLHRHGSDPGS

| SMILES | hERG current change (%, negative = inhibition) at 1uM [%] |
| --- | --- |
| O=C(c1ccc(Cl)cc1)N1CCN(CCOc2ccccc2)CC1 | -12.4 |
| CC1NC(=O)N(C)C2NC(=O)N(C)C(c3ccccc3)C12 (stereo not shown) | 11.1 |
| O=C(c1cccnc1NCc1ccc(F)cc1)N1CCOCC1 | 5.16 |
| N=c1c(C(=O)NCCc2ccccc2)cc2c(=O)n3ccccc3nc2n1CCCN1CCOCC1 | -77.8 |
| O=C(c1ccco1)N1CCN(c2ccnc3cc(Cl)ccc23)CC1 | -63.6 |
| CCOC(=O)c1ccc(NC(=S)N(CCCN2CCN(CC)CC2)Cc2cccs2)cc1 | -40.2 |
| COc1cc(OC)c(OC)cc1CN1CCCC(C(=O)c2ccc3c(c2)OCO3)C1 (stereo not shown) | -27.7 |
| Cn1c(C(=O)NCCCN2CCCCC2)cc2sccc21 | -13.7 |
| COc1cccc(C(=O)NCCS(=O)(=O)N2CCC(C)CC2)c1 | 3.89 |
| CCOc1ccccc1NC(=O)c1ccc(OCC)c([N+](=O)[O-])c1 | 1.13 |
| Cn1c(NC(=O)c2cc(-c3ccc4c(c3)OCO4)nc3ccccc23)cc(=O)n(C)c1=O | 2.87 |
| Cc1cc(C)c(CN2CCC(n3nccc3NC(=O)c3ccccc3Cl)CC2)cc1C | 1.2 |
| Cc1oc(-c2ccc(Cl)cc2)nc1CN1CCC(C(=O)NCc2ccco2)CC1 | -58.3 |
| O=C1CC2(CCN(C(=O)c3c(F)cccc3F)CC2)Oc2ccccc21 | -3.63 |
| COc1ccc(NC(=O)CCN2CCN(S(=O)(=O)c3ccc(Cl)cc3)CC2)cc1 | 2.03 |
| COc1ccc(-n2c(SCC(=O)Nc3nc(C)cs3)nnc2-c2ccoc2C)cc1 | -85 |
| CN1CCN(c2ccc([N+](=O)[O-])cc2C(=O)Nc2ccccc2)CC1 | -59.8 |
| Cc1ccc(C(=O)c2c3ccc([N+](=O)[O-])cc3[n+]([O-])n2CCC[NH3+])cc1.O=C([O-])C(F)(F)F | -14.7 |
| COc1ccc(-c2cc(=[NH+]c3ccccc3)c3cc(C)ccc3o2)cc1.[O-][Cl+3]([O-])([O-])[O-] | 14 |
| CCCC(O)(CCN1CCOCC1)c1ccc(Cl)cc1 (stereo not shown) | 6.26 |
| CN1CCN(c2cnn(-c3ccccc3)c(=O)c2Br)CC1 | 13.2 |
| COc1ccc(N/C=C/C(=O)c2ccccc2)cc1 | 11 |

| SMILES | hERG current change (%, negative = inhibition) at 1uM [%] |
| --- | --- |
| CC1CN(CC(O)COC(c2ccc(Cl)cc2)c2ccc(Cl)cc2)CC(C)O1.Cl (stereo not shown) | -2.64 |
| N=c1c2c(-c3ccccc3)c(-c3ccccc3)oc2ncn1CCCN1CCOCC1 | -84.5 |
| Nc1c2c(nc3ccn(Cc4ccccc4)c(=O)c13)CCC2 | -59 |
| [O-][n+]1onc2c3cc(-c4ccccc4)nnc3ccc21 | 1.69 |
| CC(=O)N1CCOc2ccc(S(=O)(=O)Nc3ccc(C)cn3)cc21 | 4.68 |
| Cc1cc(N2CCN(c3ccc([N+](=O)[O-])c4cccnc34)CC2)c2ccccc2n1 | -13.9 |
| CN(C)c1ccc(N=C/C=C2\N(C)c3ccccc3C2(C)C)cc1 | -84.7 |
| COc1ccc(CNS(=O)(=O)c2ccc3c(c2)CC(C)N3C(=O)C2CC2)cc1 (stereo not shown) | 15.1 |
| CCOc1ccc(/C=C(/NC(=O)c2ccc(Cl)cc2)C(=O)O)cc1OCC | -4.42 |
| CCOCCCNC(=O)c1cn(CC)c2ccc(S(=O)(=O)N(C)C3CCCCC3)cc2c1=O | 11.3 |
| Cc1cccn2c(=O)c3cc(S(=O)(=O)c4ccc(Br)cc4)c(=N)n(C4CCCCC4)c3nc12 | 26 |
| Cl.O=C(CN1CCN(C2CCCCC2)CC1)Nc1ccccc1-c1ccccc1 | -70 |
| CCN(CC(=O)NCc1ccc(Cl)cc1)C(=O)/C=C/c1cc(OC)c(OC)c(OC)c1 | 11.2 |
| Cl.OC(COC(c1ccc(Cl)cc1)c1ccc(Cl)cc1)CN1CCc2ccccc2C1 (stereo not shown) | -6.99 |
| O=C(COC(=O)CCN1C(=O)c2ccccc2C1=O)Nc1ccccc1[N+](=O)[O-] | 16.6 |
| COCCN=C1Sc2nc3cc(C)c(C)cc3cc2CN1Cc1cccs1 | 8.08 |
| O=c1c2cc(NC(=S)NCCCN3CCC(Cc4ccccc4)CC3)ccc2nc2n1CCCCC2 | -57.1 |
| O=C(NCCCc1ccccc1)C1CCC(=O)N(Cc2ccc(Cl)cc2)C1 (stereo not shown) | -6.98 |
| CN(C)CCN(Cc1ccccc1)c1ccccn1.Cl | -19.1 |
| CC1CCN(CCc2nc3cc(NC(=O)COc4ccc(Cl)cc4)ccc3n2C)CC1 | -60.7 |
| Cc1ccc(COC(=O)c2cc([N+](=O)[O-])ccc2N2CCOCC2)cc1 | -21 |
